Only some compounds are listed: those with a hit (about 2.9% of all), similar ones and a draw of the others.
EPAC1 agonist – human EPAC1 agonism, validation; O95398; actives 1% (n = 16,000); EPAC1 Rap1b BODIPY-GDP exchange, fluorescence; Potency, µM, for the others: max response, positive = active, usual class: activators; also: nearly all actives have a fitted effect of over 70% in size
Target sequence (O95398 whole entry, looked up): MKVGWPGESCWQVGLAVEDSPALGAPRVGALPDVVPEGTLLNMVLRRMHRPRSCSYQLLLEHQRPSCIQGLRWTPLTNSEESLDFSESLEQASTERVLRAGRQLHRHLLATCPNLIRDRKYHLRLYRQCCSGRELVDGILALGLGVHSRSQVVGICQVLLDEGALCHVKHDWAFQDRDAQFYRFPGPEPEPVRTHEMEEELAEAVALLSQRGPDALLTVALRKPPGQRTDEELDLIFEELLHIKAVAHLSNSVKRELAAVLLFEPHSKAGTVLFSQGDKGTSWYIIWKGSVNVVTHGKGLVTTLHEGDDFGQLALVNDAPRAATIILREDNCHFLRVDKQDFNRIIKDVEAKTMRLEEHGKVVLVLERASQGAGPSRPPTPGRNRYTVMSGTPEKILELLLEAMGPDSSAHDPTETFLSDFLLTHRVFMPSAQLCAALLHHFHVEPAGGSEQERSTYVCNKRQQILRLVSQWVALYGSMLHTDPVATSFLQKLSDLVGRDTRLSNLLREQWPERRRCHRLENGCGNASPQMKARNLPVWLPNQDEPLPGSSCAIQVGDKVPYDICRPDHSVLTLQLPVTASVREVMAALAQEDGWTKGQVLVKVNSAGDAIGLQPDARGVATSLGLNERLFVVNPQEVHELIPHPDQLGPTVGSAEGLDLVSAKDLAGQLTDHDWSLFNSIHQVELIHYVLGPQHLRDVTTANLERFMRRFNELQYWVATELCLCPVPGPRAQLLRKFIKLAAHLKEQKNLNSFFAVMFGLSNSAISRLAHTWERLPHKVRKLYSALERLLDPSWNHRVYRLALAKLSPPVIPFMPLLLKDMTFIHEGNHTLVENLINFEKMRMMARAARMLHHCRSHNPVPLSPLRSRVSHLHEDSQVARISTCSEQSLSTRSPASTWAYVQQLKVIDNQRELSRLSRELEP
EPAC2 antag – validation of human EPAC2 antagonists; Q8WZA2; EPAC2 Rap1B BODIPY-GDP exchange, fluorescence; actives 1.7% (n = 16,000); Potency, µM (top dose mostly 112 µM), for inactives: at the top dose activity, negative = inhibition, most hits filed as inhibitors;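 also: 100% = activation by cAMP agonist control; nearly all actives have a fitted effect of over 40% in size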
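Normalized against a 6.5 mM cAMP agonist control, compounds were tested on 100 nM EPAC2 exchanging Rap1B-bound BODIPY-GDP (250 nM) for 50 uM GDP. Fluorescence drop (ex 480, em 540 nm) was tracked at room temperature over 30 min at 5-min intervals.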
Numbers without * were called inactive; i = inactive; ? = inconclusive; ! = not confirmed by another sample; [ ] = dose if it differs, or a comment. Calls follow the shape of the dose curve; as a rule, active = well fitted curve in the direction sought with a large enough effect; inconclusive = small, poorly fitted or top-dose-only effect, or another doubt; inactive = no such curve, though single readings can be large; an effect the other way counts as inactive or inconclusive. Unless noted, % is scaled to controls: 0 for no effect and ±100 for the full control effect; potency is read from the fitted curve at half-maximal effect.

SMILES	EPAC1 agonist	EPAC2 antag
COc1ccc(Nc2ncc3nc(-c4cccs4)c(=O)n(Cc4cccc(OC)c4)c3n2)cc1	?	12.4%
O=S1(=O)CCOC[C@H](CC2CCCCC2)N1Cc1cccc(C(F)(F)F)c1	-116.0%	17.8µM*
CCC(=O)c1ccc(O)cc1	-11.8%	16.4%
O=S(=O)(O)c1cc(O)c2c(N=Nc3ccc(Nc4ccccc4)c4c(S(=O)(=O)O)cccc34)cc(S(=O)(=O)O)cc2c1	9.4%	?
COc1ccccc1C(=O)N[C@@H]1c2ccccc2C2(CCN(Cc3ccc4c(c3)OCO4)CC2)[C@H]1O	-2.1%	?
COc1cc(-c2c(-c3ccc4c(c3)OCO4)noc2-c2ccsc2)ccc1F	24.7%	?
CCOC(=O)C1=C(COCCN)NC(C)=C(C(=O)OC)C1c1ccccc1Cl (configuration not stated)	1.4%	-3.9%
CC1(COc2ccc(C[C@H]3SC(=O)NC3=O)cc2)CCCCC1	-13.8%	?
COC(=O)C[C@H]1c2ccc(C(F)(F)F)cc2S(=O)(=O)N1Cc1ccccc1	-4.7%	25.1µM*
CC(C)=CCc1c2c(c3occ(-c4ccc(O)cc4)c(=O)c3c1O)C=CC(C)(C)O2	-170.3%	31.6µM*
Oc1ccc(/C=C\c2cc(O)cc(O)c2)cc1	-16.8%	28.2µM*
CN1CCN(CCCN2c3ccccc3Sc3ccc(C(F)(F)F)cc32)CC1	-1.9%	56.2µM*!
CC(C)(C)NC(=O)[C@H]1CC[C@H]2[C@@H]3CC=C4C=C(C(=O)O)CC[C@]4(C)[C@H]3CC[C@]12C	-60.1%	-5.4%
CCOC(=O)C1=C(C)NC(C)=C(C(=O)OC)C1c1cccc(Cl)c1Cl (configuration not stated)	56.2µM*!	?
O=C(c1cccc(F)c1)N1CCC2(CCCN(c3cccc(-c4ccccc4)c3)C2)CC1	100µM*	-19.4%
C=C1C[C@]23C[C@@]1(O)CC[C@H]2[C@@]12C=C[C@H](O)[C@@](C)(C(=O)O1)[C@H]2[C@@H]3C(=O)O	44.7µM*	-43.0%[56.6 µM]
CC(=O)N[C@@H](CSC/C=C(\C)CC/C=C(\C)CC/C=C(\C)CCC=C(C)C)C(=O)O	-2.4%	89.1µM*!
COC(=O)C1=C(C)NC(C)=C(C(=O)O[C@H]2CCN(Cc3ccccc3)C2)[C@H]1c1cccc([N+](=O)[O-])c1	?	-10.8%
CC(C)=CCc1c(O)cc(O)c2c1O[C@H](c1ccccc1)CC2=O	?	50.1µM*
COCC(C)NCc1cc2ccc(OC)cc2nc1N1CCN(c2ccc(F)cc2)CC1 (configuration not stated)	9.9%	-13.0%
CC1(COc2ccc(CC3SC(=O)NC3=O)cc2)CCCCC1 (configuration not stated)	-12.8%	50.1µM*!
COc1ccc(OC)c(/C=C/c2nc3ccccc3nc2C)c1	100µM*	?
COc1ccccc1CNc1nc(-c2cccc(C#N)c2)nc2ccccc12	100µM*	-16.6%
COc1cc(C=C2CCC/C(=C\c3ccc(O)c(OC)c3)C2=O)ccc1O	?	-2.3%
CC(=O)N[C@@H](CSC/C=C(\C)CCC=C(C)C)C(=O)O	-7.8%	-14.1%[11.4 µM]
SMILES	EPAC1 agonist	EPAC2 antag
COc1ccc(-c2nc3cc(C)ccc3cc2CN(C(=O)c2cccs2)C2CC2)cc1OC	23.8%	?
C=CC(C1=CC(=O)C(OC)=CC1=O)c1ccc(OC)cc1 (configuration not stated)	-18.0%	?
CCOC(=O)C[C@H]1c2ccccc2S(=O)(=O)N1Cc1cccc(C(F)(F)F)c1	-7.6%	56.2µM*
C=Cc1c(C)c2cc3nc(cc4[nH]c(cc5nc(cc1[nH]2)C(C)=C5CCC(=O)OC)c(CCC(=O)O)c4C)[C@@]1(C)C3=CC=C(C(=O)OC)[C@H]1C(=O)OC	-3.0%	-4.3%
CCOC(=O)C[C@H]1c2ccccc2S(=O)(=O)N1Cc1cc(OC)c(OC)c(OC)c1	17.8%	10.7%
O=S(=O)(O)c1ccc2c(N=Nc3ccc(S(=O)(=O)O)c4ccccc34)c(O)c(S(=O)(=O)O)cc2c1	-62.8%	50.1µM*
CC(C)=CCc1c(O)cc2occ(-c3ccc4c(c3)OCO4)c(=O)c2c1O	?	-25.5%
CC(C)(C)c1ccc(C(=O)C[n+]2ccc(Cl)c3ccc(Cl)cc32)cc1	-3.9%	-5.2%
CO[C@H]1[C@H](NC(=O)c2ccsc2)c2ccccc2C12CCN(Cc1cc(Cl)ccc1O)CC2	6.9%	-2.0%
O=C1CC[C@@H](C(=O)N[C@H]2C[C@@H]2c2ccccc2)N1	-5.1%	-10.7%
O=S1(=O)CCOC[C@H](CC2CCCCC2)N1Cc1ccccc1F	-21.3%	?
Nc1cccc2c(N)cccc12	28.8%	?
CO[C@H]1[C@H](NC(=O)c2ccsc2)c2ccccc2C12CCN(Cc1cc3ccccc3o1)CC2	28.7%	-9.5%
Cc1cccc(-c2cccc(C(=O)N3CCc4c(cnc(C)c4CNC(=O)c4cncs4)C3)c2)c1	-10.8%	?
COCCn1c(=O)c(-c2cccs2)nc2cnc(OC)nc21	-37.4%	-3.8%
Cc1ccc2c(/C=C/c3ccc(N(C)C)cc3)ccnc2c1C	100µM*	6.2%
COCCn1c(=O)c(-c2ccc(OC)cc2)nc2cnc(Nc3cccc(OC)c3)nc21	112µM*	?
COC(=O)c1cc(CNC(=O)c2ccccc2)cc(NC(=O)c2ccccc2OC)c1	-5.0%	?
Cc1cc(C(=O)NCc2nc(-c3cccc(NC(=O)c4cc(C)oc4C)c3)oc2C)nc(C)n1	3.8%	-16.0%
COc1ccc(-c2nc3cnc(Nc4ccccc4)nc3n(Cc3cccs3)c2=O)cc1	-10.0%	-10.8%
C=C1C(=O)O[C@H]2[C@H]1CC/C(C)=C\CC[C@@]1(C)O[C@@H]21	-13.5%	22.2%
CC1(C)S[C@@H]2[C@H](NC(=O)[C@H](N)c3ccccc3)C(=O)N2[C@H]1C(=O)OCOC(=O)[C@@H]1N2C(=O)C[C@H]2S(=O)(=O)C1(C)C	6.2%	0.6%
CN(C)c1ncc2nc(-c3ccc(F)cc3)c(=O)n(Cc3cccs3)c2n1	-11.9%	1.1%
CC1=C(C(=O)OC(C)C)[C@@H](c2cccc3nonc23)C([N+](=O)[O-])=C(C)N1	-1.4%	-50.8%
O=c1cnc2cnc(Oc3ccccc3)nc2n1Cc1cccs1	9.8%	12.6µM*
SMILES	EPAC1 agonist	EPAC2 antag
COc1cccc(Cn2c(=O)c(-c3cccs3)nc3cnc(Nc4cccc(OC)c4)nc32)c1	112µM*	-3.3%
CC(C)N=C(N)/N=C(\N)Nc1ccc(Cl)cc1	-16.7%	-10.1%[56.6 µM]
CC(=O)c1ccc2c(c1)N(CCCN1CCN(CCO)CC1)c1ccccc1S2	6.6%	53.9%
Cc1cc(CNC(=O)c2cnn(-c3nccc(-c4ccc5c(c4)OCO5)n3)c2C2CC2)on1	-8.9%	-4.9%
Cc1cnc(SCc2ccccn2)nc1C1CCCN(C(=O)c2scc3c2CCCC3)C1 (configuration not stated)	-13.7%	?
O=C(NCc1nnc2n1CCN(Cc1cccc(Cl)c1)CC2)c1cccc(F)c1	5.4%	-39.0%
O=c1cc(O)cc(/C=C/c2ccc(O)c(O)c2)o1	1.8%	-1.7%
COCCn1c(=O)c(-c2cccs2)nc2cnc(N(C)C)nc21	112µM*	42.7%
